{
  "source": "the supplement of paper PMC12645437",
  "about": "“Orthogonal IMiD-Degron Pairs Induce Selective Protein Degradation in Cells” (ACS Chemical Biology, 2025)",
  "biological_target": "T1, CRBN, Q96SW2",
  "T1 chain": "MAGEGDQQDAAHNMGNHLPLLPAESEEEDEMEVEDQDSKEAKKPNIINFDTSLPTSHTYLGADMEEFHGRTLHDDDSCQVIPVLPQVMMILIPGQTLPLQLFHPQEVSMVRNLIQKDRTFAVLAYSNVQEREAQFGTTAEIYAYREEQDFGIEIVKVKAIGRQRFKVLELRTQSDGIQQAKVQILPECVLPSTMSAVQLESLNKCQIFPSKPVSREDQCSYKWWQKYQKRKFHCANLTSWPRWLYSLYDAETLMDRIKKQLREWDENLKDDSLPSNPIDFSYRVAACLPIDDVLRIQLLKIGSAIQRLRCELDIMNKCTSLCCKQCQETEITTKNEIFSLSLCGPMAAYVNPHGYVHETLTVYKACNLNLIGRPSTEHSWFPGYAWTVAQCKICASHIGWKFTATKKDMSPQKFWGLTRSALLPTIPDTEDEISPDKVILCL",
  "experiment": "log2 fold change of degron read counts, EGFP-low vs EGFP+ sorted cells (limma voom), compound-induced degradation; higher = more compound-induced degradation of the degron-EGFP fusion; degrons are variants of IKZF1/3 zinc finger 2; compound dose not given here",
  "conditions": "Jurkat, 18 h",
  "key": {"[1]": {"conditions": "compound: compound 19 (5-tert-butyl-thalidomide)"}, "[2]": {"conditions": "compound: compound 22 (5-morpholino-thalidomide)"}, "[3]": {"conditions": "compound: compound 33 (diphenyl IMiD analogue)"}},
  "note": "Over roughly 8,300 sequences, “log2 fold change of degron read counts, EGFP-low vs EGFP+ sorted cells (limma voom), compound-induced degradation” has its median near -1.1; the highest 2% begin near 3.2. The sample holds the highest values, similar sequences and a random draw of the others, so the mix is not that of the screen.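 Note: pooled lentiviral library of zinc finger degron-EGFP fusions in mCherry-positive Jurkat cells, FACS-sorted after compound exposure, with degron abundance counted by next-generation sequencing.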",
  "data": [
    {"sequence": "FECNQCGAGFTQKGNLLRHIKL", "note": "[46F_47E_49N_50Q_52G_53A_54G_55F_67L_, Q9UKT9]", "values": [
      {"measurement": "log2 fold change of degron read counts", "setting": "[1]", "value": -2.2},
      {"measurement": "log2 fold change of degron read counts", "setting": "[2]", "value": -2.79},
      {"measurement": "log2 fold change of degron read counts", "setting": "[3]", "value": -2.43},
      {"measurement": "log2 fold change of degron read counts", "setting": "compound: thalidomide", "value": -2.17}
    ]},
    {"sequence": "LLCNQCGFQCTQKGNLLRHIKL", "note": "[46L_47L_49N_50Q_52G_53F_54Q_55C_67L_, Q9UKT9]", "values": [
      {"measurement": "log2 fold change of degron read counts", "setting": "[1]", "value": -2.02},
      {"measurement": "log2 fold change of degron read counts", "setting": "[2]", "value": -1.96},
      {"measurement": "log2 fold change of degron read counts", "setting": "[3]", "value": -2.15},
      {"measurement": "log2 fold change of degron read counts", "setting": "compound: thalidomide", "value": -1.68}
    ]},
    {"sequence": "FQCNVCGAYFTQKGNLLRHIKL", "note": "[46F_47Q_49N_50V_52G_53A_54Y_55F_67L_, Q9UKT9]", "values": [
      {"measurement": "log2 fold change of degron read counts", "setting": "[1]", "value": -2.25},
      {"measurement": "log2 fold change of degron read counts", "setting": "[2]", "value": -1.8},
      {"measurement": "log2 fold change of degron read counts", "setting": "[3]", "value": -0.854},
      {"measurement": "log2 fold change of degron read counts", "setting": "compound: thalidomide", "value": 1.41}
    ]},
    {"sequence": "FICEICGHAFTQKGNLLRHIKL", "note": "[46F_47I_49E_50I_52G_53H_54A_55F_67L_, Q9UKT9]", "values": [
      {"measurement": "log2 fold change of degron read counts", "setting": "[1]", "value": -3.32},
      {"measurement": "log2 fold change of degron read counts", "setting": "[2]", "value": -2.94},
      {"measurement": "log2 fold change of degron read counts", "setting": "[3]", "value": -2.31},
      {"measurement": "log2 fold change of degron read counts", "setting": "compound: thalidomide", "value": -1.67}
    ]},
    {"sequence": "FRCDQCGACFTQKGNLLRHIKL", "note": "[46F_47R_49D_50Q_52G_53A_54C_55F_67L_, Q9UKT9]", "values": [
      {"measurement": "log2 fold change of degron read counts", "setting": "[1]", "value": -2.93},
      {"measurement": "log2 fold change of degron read counts", "setting": "[2]", "value": -3.5},
      {"measurement": "log2 fold change of degron read counts", "setting": "[3]", "value": -1.12},
      {"measurement": "log2 fold change of degron read counts", "setting": "compound: thalidomide", "value": -2.52}
    ]},
    {"sequence": "FHCEICGHSFTQKGNLLRHIKL", "note": "[46F_47H_49E_50I_52G_53H_54S_55F_67L_, Q9UKT9]", "values": [
      {"measurement": "log2 fold change of degron read counts", "setting": "[1]", "value": -2.93},
      {"measurement": "log2 fold change of degron read counts", "setting": "[2]", "value": -3.88},
      {"measurement": "log2 fold change of degron read counts", "setting": "[3]", "value": -2.79},
      {"measurement": "log2 fold change of degron read counts", "setting": "compound: thalidomide", "value": -3.22}
    ]},
    {"sequence": "FTCNQCGHFFTQKGNLLRHIKL", "note": "[46F_47T_49N_50Q_52G_53H_54F_55F_67L_, Q9UKT9]", "values": [
      {"measurement": "log2 fold change of degron read counts", "setting": "[1]", "value": -1.82},
      {"measurement": "log2 fold change of degron read counts", "setting": "[2]", "value": -2.32},
      {"measurement": "log2 fold change of degron read counts", "setting": "[3]", "value": -2.31},
      {"measurement": "log2 fold change of degron read counts", "setting": "compound: thalidomide", "value": -2.01}
    ]},
    {"sequence": "FICEICGRCFTQKGNLLRHIKL", "note": "[46F_47I_49E_50I_52G_53R_54C_55F_67L_, Q9UKT9]", "values": [
      {"measurement": "log2 fold change of degron read counts", "setting": "[1]", "value": -2.73},
      {"measurement": "log2 fold change of degron read counts", "setting": "[2]", "value": -1.99},
      {"measurement": "log2 fold change of degron read counts", "setting": "[3]", "value": -0.856},
      {"measurement": "log2 fold change of degron read counts", "setting": "compound: thalidomide", "value": -0.602}
    ]},
    {"sequence": "FCCPVCGAHFTQKGNLLRHIKL", "note": "[46F_47C_49P_50V_52G_53A_54H_55F_67L_, Q9UKT9]", "values": [
      {"measurement": "log2 fold change of degron read counts", "setting": "[1]", "value": 1.59},
      {"measurement": "log2 fold change of degron read counts", "setting": "[2]", "value": 0.752},
      {"measurement": "log2 fold change of degron read counts", "setting": "[3]", "value": 1.65},
      {"measurement": "log2 fold change of degron read counts", "setting": "compound: thalidomide", "value": 0.961}
    ]},
    {"sequence": "LRCNQCGFFCTQKGNLLRHIKL", "note": "[46L_47R_49N_50Q_52G_53F_54F_55C_67L_, Q9UKT9]", "values": [
      {"measurement": "log2 fold change of degron read counts", "setting": "[1]", "value": -1.45},
      {"measurement": "log2 fold change of degron read counts", "setting": "[2]", "value": -1.65},
      {"measurement": "log2 fold change of degron read counts", "setting": "[3]", "value": -1.16},
      {"measurement": "log2 fold change of degron read counts", "setting": "compound: thalidomide", "value": -0.846}
    ]},
    {"sequence": "FYCEICGASFTQKGNLLRHIKL", "note": "[46F_47Y_49E_50I_52G_53A_54S_55F_67L_, Q9UKT9]", "values": [
      {"measurement": "log2 fold change of degron read counts", "setting": "[1]", "value": 3.72},
      {"measurement": "log2 fold change of degron read counts", "setting": "[2]", "value": 3.7},
      {"measurement": "log2 fold change of degron read counts", "setting": "[3]", "value": 2.91},
      {"measurement": "log2 fold change of degron read counts", "setting": "compound: thalidomide", "value": 1.64}
    ]},
    {"sequence": "FSCEICGASFTQKGNLLRHIKL", "note": "[46F_47S_49E_50I_52G_53A_54S_55F_67L_, Q9UKT9]", "values": [
      {"measurement": "log2 fold change of degron read counts", "setting": "[1]", "value": 3.56},
      {"measurement": "log2 fold change of degron read counts", "setting": "[2]", "value": 2.8},
      {"measurement": "log2 fold change of degron read counts", "setting": "[3]", "value": 2.11},
      {"measurement": "log2 fold change of degron read counts", "setting": "compound: thalidomide", "value": 1.64}
    ]},
    {"sequence": "FCCEICGASFTQKGNLLRHIKL", "note": "[46F_47C_49E_50I_52G_53A_54S_55F_67L_, Q9UKT9]", "values": [
      {"measurement": "log2 fold change of degron read counts", "setting": "[1]", "value": 3.35},
      {"measurement": "log2 fold change of degron read counts", "setting": "[2]", "value": 2.7},
      {"measurement": "log2 fold change of degron read counts", "setting": "[3]", "value": 2.35},
      {"measurement": "log2 fold change of degron read counts", "setting": "compound: thalidomide", "value": 2.35}
    ]},
    {"sequence": "FGCEICGASFTQKGNLLRHIKL", "note": "[46F_47G_49E_50I_52G_53A_54S_55F_67L_, Q9UKT9]", "values": [
      {"measurement": "log2 fold change of degron read counts", "setting": "[1]", "value": 3.07},
      {"measurement": "log2 fold change of degron read counts", "setting": "[2]", "value": 2.12},
      {"measurement": "log2 fold change of degron read counts", "setting": "[3]", "value": 1.77},
      {"measurement": "log2 fold change of degron read counts", "setting": "compound: thalidomide", "value": 1.03}
    ]},
    {"sequence": "FKCEICGASFTQKGNLLRHIKL", "note": "[46F_47K_49E_50I_52G_53A_54S_55F_67L_, Q9UKT9]", "values": [
      {"measurement": "log2 fold change of degron read counts", "setting": "[1]", "value": 1.57},
      {"measurement": "log2 fold change of degron read counts", "setting": "[2]", "value": -0.809},
      {"measurement": "log2 fold change of degron read counts", "setting": "[3]", "value": -2.2},
      {"measurement": "log2 fold change of degron read counts", "setting": "compound: thalidomide", "value": -0.268}
    ]},
    {"sequence": "FHCEICGASFTQKGNLLRHIKL", "note": "[46F_47H_49E_50I_52G_53A_54S_55F_67L_, Q9UKT9]", "values": [
      {"measurement": "log2 fold change of degron read counts", "setting": "[1]", "value": 3.13},
      {"measurement": "log2 fold change of degron read counts", "setting": "[2]", "value": 2.67},
      {"measurement": "log2 fold change of degron read counts", "setting": "[3]", "value": 1.52},
      {"measurement": "log2 fold change of degron read counts", "setting": "compound: thalidomide", "value": 0.22}
    ]},
    {"sequence": "FQCEICGASFTQKGNLLRHIKL", "note": "[46F_47Q_49E_50I_52G_53A_54S_55F_67L_, Q9UKT9]", "values": [
      {"measurement": "log2 fold change of degron read counts", "setting": "[1]", "value": 2.5},
      {"measurement": "log2 fold change of degron read counts", "setting": "[2]", "value": 2.8},
      {"measurement": "log2 fold change of degron read counts", "setting": "[3]", "value": 2.23},
      {"measurement": "log2 fold change of degron read counts", "setting": "compound: thalidomide", "value": 3.75}
    ]},
    {"sequence": "FMCEICGASFTQKGNLLRHIKL", "note": "[46F_47M_49E_50I_52G_53A_54S_55F_67L_, Q9UKT9]", "values": [
      {"measurement": "log2 fold change of degron read counts", "setting": "[1]", "value": 1.61},
      {"measurement": "log2 fold change of degron read counts", "setting": "[2]", "value": 1.94},
      {"measurement": "log2 fold change of degron read counts", "setting": "[3]", "value": 2.9},
      {"measurement": "log2 fold change of degron read counts", "setting": "compound: thalidomide", "value": 2}
    ]},
    {"sequence": "FDCEICGASFTQKGNLLRHIKL", "note": "[46F_47D_49E_50I_52G_53A_54S_55F_67L_, Q9UKT9]", "values": [
      {"measurement": "log2 fold change of degron read counts", "setting": "[1]", "value": 3.18},
      {"measurement": "log2 fold change of degron read counts", "setting": "[2]", "value": 0.784},
      {"measurement": "log2 fold change of degron read counts", "setting": "[3]", "value": 0.437},
      {"measurement": "log2 fold change of degron read counts", "setting": "compound: thalidomide", "value": 1.24}
    ]}
  ]
}
